Data as given in PubChem BioAssay (NCATS).
Results filed as inconclusive are left out. Activity calls are given as the source filed them. Unless noted, calls follow the shape of the full dose curve.

What was measured:
[1] = AP1 Signaling Pathway (AID 357; active = well fitted curve in either direction with a large enough effect, not every such curve was filed as active;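 also: ME-180 reporter cells stimulated with EGF at its EC50 level; % is scaled to controls: 0 for no effect and ±100 for the full control effect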)
In short: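 A ratiometric CCF4 readout (405 nm excitation; 460 and 530 nm emission) quantified AP-1-driven beta-lactamase in ME-180 cells after 5 h with compound and EC50 EGF; AC50 values were derived for activators and inhibitors.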

[2] = NFAT Signaling Pathway (AID 444; active = well fitted curve in either direction with a large enough effect, not every such curve was filed as active;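 also: carbachol stimulus at about its EC50 of 1 µM final; % is scaled to controls: 0 for no effect and ±100 for the full control effect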); details: Jurkat NFAT-bla M1, carbachol, beta-lactamase ratio, 5 h
In short: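 Read-out: CCF4 FRET ratio (460 nm/530 nm) after 1 h RT dye loading, used for %activity and AC50 from titration series. Cells: Jurkat NFAT-β-lactamase/M1 line, treated with compound plus 1 uM carbachol for 5 h, 37 °C.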

[3] = molecular target: Cytochrome P450 1A2 (Homo sapiens) (UniProt P05177); assay: p450-cyp1a2 (AID 410); also: potency is read from the fitted curve at half-maximal effect;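 as to activity change, negative = inhibition: -100% = full effect of reference inhibitor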
In short: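 Inhibition was calculated relative to 57 uM furafylline (full inhibition). The reaction used human CYP1A2 at 20nM with Luciferin-ME at its Km, 100uM, driven by an NADPH-regenerating system for 60 min at room temperature.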

[4] = Cell Viability - BJ (AID 421); details: BJ fibroblast viability, qHTS;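 also: potency is read from the fitted curve at half-maximal effect; cells exposed to compound for 40 hours at 37 °C before readout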
In short: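 Cytotoxicity in human BJ foreskin fibroblasts is scored as loss of cellular ATP after a 40-hour exposure, measured by luciferase luminescence. Controls are DMSO and 100 uM tamoxifen.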

[5] = Cell Viability - Jurkat (AID 426;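 active = dose-dependent loss of cell ATP signal giving a full or clear fitted curve, ranked by lower potency value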;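 also: potency is read from the fitted curve at half-maximal effect; cells exposed to compound for 40 hours at 37 °C before ATP read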); details: qHTS
In short: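 Seed 5000 Jurkat E6-1 cells/well; add compound; incubate 40 hr at 37 °C; add CellTiter-Glo; wait 20 min at room temperature; read luminescence. Fit concentration-response with Hill equation for AC50.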

[6] = Cell Viability - Hek293 (AID 427;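 active = compounds whose dose-response curve shows a full or clear partial loss of cell viability, called from curve shape rather than a numeric limit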;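 also: potency is read from the fitted curve at half-maximal effect; cells exposed to compound for 40 hours at 37 °C before reading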); details: qHTS
In short: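 qHTS, human embryonic kidney (adenovirus-transformed) cells; 40 hr cpd, 37 °C; CellTiter-Glo ATP luminescence. Norm: DMSO = 0, 100 uM tamoxifen = 100% inhibition. Hill-fit AC50.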

[7] = Cell Viability - HepG2 (AID 433); details: qHTS;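 also: potency is read from the fitted curve at half-maximal effect; potency for ATP loss meaning cytotoxicity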
In short: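 Cytotoxicity is scored as loss of intracellular ATP in HepG2 cells exposed to compounds for 40 h. Concentration-response curves, normalized to DMSO and 100 uM tamoxifen, give AC50 values.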

[8] = Cell Viability - MRC5 (AID 434); details: MRC5 lung fibroblast viability, qHTS;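 also: potency is read from the fitted curve at half-maximal effect; cells exposed to compound for 40 hours at 37 °C; potency reflects cytotoxicity seen as loss of intracellular ATP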
In short: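 qHTS cytotoxicity in human lung fibroblast MRC5 cells; 40 hr treatment, 37 °C; cellular ATP by luciferase luminescence; DMSO = 0%, 100 uM tamoxifen = 100% inhibition; Hill-fit AC50.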

[9] = Cell Viability - SK-N-SH (AID 435); details: SK-N-SH neuroblastoma cell viability qHTS;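 also: potency is read from the fitted curve at half-maximal effect; compound exposure lasted 40 h at 37 °C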
In short: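 Cells seeded at 1500 per well and incubated 5 hr at 37 °C. Compound added, then 40 hr at 37 °C. CellTiter-Glo added, 20 min at room temperature, luminescence read.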

Chain of Cytochrome P450 1A2 (Homo sapiens) (P05177 whole entry, looked up): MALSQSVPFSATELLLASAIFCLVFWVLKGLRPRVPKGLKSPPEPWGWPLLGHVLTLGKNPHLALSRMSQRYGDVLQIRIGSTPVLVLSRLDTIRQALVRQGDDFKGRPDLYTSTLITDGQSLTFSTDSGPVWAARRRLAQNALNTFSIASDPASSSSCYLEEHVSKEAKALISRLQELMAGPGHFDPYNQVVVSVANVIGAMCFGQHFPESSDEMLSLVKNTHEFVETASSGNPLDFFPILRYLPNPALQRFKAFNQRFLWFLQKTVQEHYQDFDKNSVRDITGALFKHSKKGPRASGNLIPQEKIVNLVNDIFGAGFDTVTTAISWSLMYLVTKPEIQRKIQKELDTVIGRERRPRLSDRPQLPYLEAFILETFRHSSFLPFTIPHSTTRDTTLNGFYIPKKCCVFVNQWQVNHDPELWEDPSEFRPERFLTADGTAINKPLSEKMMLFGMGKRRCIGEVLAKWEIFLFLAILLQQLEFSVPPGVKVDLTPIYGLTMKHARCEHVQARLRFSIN

NCC(CC(=O)O)c1ccc(Cl)cc1 (stereo not given)
inactive: outcome [1] | activity change, negative = inhibition ([2]; at 17.2 µM (top of the series)) 12.1%

NP(N)(=O)NC(=O)c1ccc(F)cc1
inactive: Potency [3]

O=P1(NCCCl)OCCCN1CCCl (stereo not given)
inactive: outcome [1] | activity change, negative = inhibition ([2]; at 17.2 µM (top of the series)) -9.45%

c1ccc2c(c1)Nc1ccccc1S2
inactive: Potency [4] > 92 µM | Potency [5] > 92 µM | Potency [6] > 92 µM | Potency [7] > 92 µM | Potency [8] > 92 µM | Potency [9] > 92 µM

C#CCN(C)[C@H](C)Cc1ccccc1
active: Potency [3] 12.6 µM

CC(=O)[C@H]1CC[C@H]2[C@@H]3CC[C@H]4C[C@H](O)CC[C@]4(C)[C@H]3C(=O)C[C@]12C
inactive: outcome [1] | activity change, negative = inhibition ([2]; at 17.2 µM (top of the series)) -29.1%

Oc1ccc(Cl)cc1Cc1ccccc1
inactive: Potency [4] > 92 µM | Potency [5] > 92 µM | Potency [6] > 92 µM | Potency [7] > 92 µM | Potency [9] > 92 µM

O=C1CC[C@@]2(O)[C@H]3Cc4ccc(O)c5c4[C@@]2(CCN3CC2CC2)[C@H]1O5
inactive: outcome [1] | activity change, negative = inhibition ([2]; at 17.2 µM (top of the series)) 1.18%

CCCC(C)(COC(N)=O)COC(=O)NC(C)C (stereo not given)
inactive: Potency [4] > 92 µM | Potency [5] > 92 µM | Potency [6] > 92 µM | Potency [7] > 92 µM | Potency [8] > 92 µM | Potency [9] > 92 µM | activity change, negative = inhibition ([2]; at 17.2 µM (top of the series)) -6.68%

C[C@]12C/C(=C/O)C(=O)C[C@@H]1CC[C@@H]1[C@@H]2CC[C@@]2(C)[C@H]1CC[C@]2(C)O
inactive: Potency [7] > 92 µM | Potency [8] > 92 µM
active: Potency [5] 54.9 µM

CCOP(=S)(OCC)Oc1cc(C)nc(C(C)C)n1
inactive: Potency [4] > 92 µM | Potency [5] > 92 µM | Potency [6] > 92 µM | Potency [7] > 92 µM | Potency [8] > 92 µM | Potency [9] > 92 µM

Cc1ncc(CNC(=O)N(CCCl)N=O)c(N)n1
inactive: outcome [1] | activity change, negative = inhibition ([2]; at 38 µM (top of the series)) 3.51%

OCCOc1ccccc1
inactive: Potency [4] > 92 µM | Potency [5] > 92 µM | Potency [6] > 92 µM | Potency [7] > 92 µM | Potency [8] > 92 µM | Potency [9] > 92 µM

Oc1ccccc1-c1ccccc1
inactive: Potency [4] > 92 µM | Potency [6] > 92 µM | Potency [7] > 92 µM | Potency [8] > 92 µM | Potency [9] > 92 µM
